Assay outcomes from PubChem.
Vaccinia Venus: vaccinia inhibition (Venus reporter); hit rate 0.46% among 330,000; AID 720580; Vaccinia virus Venus reporter expression, fluorescence; Potency, µM (series often up to 36.5 µM), hits mostly inhibitors; calls by dose curve; tested in A549 cells; also: nearly all actives have a fitted effect of over 30% in size
FMDV inh: foot and mouth disease virus antiviral activity; FMDV antiviral cell-based qHTS; Potency, µM (highest dose often 57.9 µM), most hits filed as inhibitors; hit rate 1.2% among 410,000; AID 1159524; calls by dose curve; tested in HEK293T cells; also: read-out not given here; nearly all actives have a fitted effect of over 45% in size
HCMV antiviral: blocks human cytomegalovirus replication. HFF cells, HCMV-luciferase reporter, 72 h; stronger effect = lower value. activity change, negative = inhibition, % at 57.5 µM. hit rate 4.5% among 410,000. AID 1259415; in the data active = activity change below about -60%; inconclusive = no clear call, values can overlap the other calls; inactive = above about -39%
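Luciferase read-out from HCMV-luciferase-infected HFFs (MOI 1 PFU/cell) 72 h post infection at 37C; compounds added after 16 h cell attachment; activity normalized between buffer-only basal and Salinomycin (10uM) inhibitor controls.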
LASV entry inh: Lassa virus entry inhibition | Potency, µM (doses to about 37.9 µM), hits mostly inhibitors | Lassa virus pseudotype entry inhibition, cell reporter | AID 540256 | hit rate 1.2% among 300,000; calls by dose curve; tested in HEK293 cells; also: nearly all actives have a fitted effect of over 50% in size
Marburg entry inh: inhibitors of Marburg virus binding or cell entry; Marburg virus pseudotyped entry inhibition, cell reporter; Potency, µM (highest dose often 37.8 µM), actives largely listed as inhibitors; hit rate 1.8% among 300,000; calls by dose curve; tested in HEK293 cells
VACV mCherry inh: vaccinia inhibition (mCherry reporter); Potency, µM (doses to about 36.5 µM), usual class: inhibitors; hit rate 0.63% among 310,000; Vaccinia virus mCherry reporter infection, fluorescence; AID 720579; calls by dose curve; tested in A549 cells; also: nearly all actives have a fitted effect of over 35% in size
Hits are given with their value; . = inactive; ? = inconclusive; / = no result shown; + = active, no number. An excerpt weighted towards active compounds, which were near 6.5% of everything screened.

SMILES	Vaccinia Venus	FMDV inh	HCMV antiviral	LASV entry inh	Marburg entry inh	VACV mCherry inh
CC(C)CN=c1cc(-c2ccccc2)oc2ccc(Cl)cc12	.	.	.	?	18µM	/
COC(=O)C1=C(C(=O)OC)[C@@H]2N(Cc3ccccc3)c3ccccc3[C@@]23C[C@@H](C(=O)OC)N(C(=O)Nc2ccccc2F)C3=N1	/	/	/	/	.	/
Cc1ccc(C)c(N2CCN(S(=O)(=O)c3ccc(-c4cnc(C5CC5)o4)cc3)CC2)c1	.	.	.	?	/	.
O=C(NNC(=O)c1ccc(O)c(Cl)c1)c1cccc(S(=O)(=O)N2CCOCC2)c1	.	.	.	.	10µM	.
CC1CC(C)(C)N(C(=O)CSc2ccc(-c3ccc(F)cc3)nn2)c2ccccc21 (centres undefined)	?	/	-86.6	.	?	.
COc1cc2c(cc1OC)C(C)N(C(=O)C1COc3ccccc3O1)CC2 (centres undefined)	.	25µM	-65	?	?	/
O=S(=O)(c1cccs1)N1CCN(c2ccccc2Cl)CC1	.	.	.	.	.	.
COc1cccc(C(=O)c2cn(CC(=O)NCc3ccccc3Cl)c3nc(C)ccc3c2=O)c1	.	.	.	?	/	.
C=CCN1C(=O)N/C(=C/c2ccc(N3CCOCC3)o2)C1=O	/	/	-62.5	.	?	/
C[n+]1c(-c2ccccc2)cc2c(=Cc3ccccc3)c3ccccc3n21	.	3.5µM	-99	7.9µM	?	.
Nc1c(C(=O)CSc2nc3ccccc3o2)c(=O)[nH]c(=O)n1C1CC1	/	.	+	/	/	/
Cc1cc(C)n(C[C@@H]2CC(=O)N(c3ccc(F)c(Cl)c3)C2=O)n1	/	/	/	/	.	/
CCOC(=O)c1ccccc1NC(=O)NCc1cccn1Cc1ccc(F)cc1	?	.	.	?	?	.
Clc1cccc(CN2CCN(Cc3ccco3)CC2)c1	.	.	.	?	.	.
COC(=O)c1[nH]c2cc(C)ccc2c1NC(=O)CN1CCc2cc(OC)c(OC)cc2C1	.	22µM	/	?	?	/
CC1(C)CC2CC(C)(CN2C(=O)c2cc(-c3ccc(O)cc3)on2)C1 (centres undefined)	.	.	-61	?	?	?
Cc1cccc(C)c1NC(=O)c1nc(S(=O)(=O)Cc2ccccc2F)ncc1Cl	.	/	/	/	/	.
Cc1ccc(NC(=O)c2ccoc2)cc1-c1ccc(C(=O)NCC2CC2)cc1	/	/	/	3.1µM	/	/
Cc1cc2ncn(S(=O)(=O)c3ccc(S(N)(=O)=O)cc3)c2cc1C	/	.	.	/	/	/
CCN(CC)CC(=O)c1c(C)n(C)c2ccc(OC)cc12	.	/	/	/	/	.
COc1ncccc1C(=O)N1CCOc2ccc(C(O)C(c3ccccc3)c3ccccc3)cc2C1 (centres undefined)	.	.	/	/	/	.
CCc1ccc(CNC(=O)c2cccc(-n3c(C)nc4cccnc43)c2)cc1	.	?	.	.	/	.
O=C(Nc1c(F)cccc1F)c1cnc(N2CCN(c3ccccn3)CC2)c2ccccc12	/	13µM	?	?	?	/
CC(=O)c1ccc(NC(=O)CCc2c(C)nn(-c3ccc4nncn4n3)c2C)cc1	.	.	.	?	/	.
CCCOc1ccc(-c2c(=O)n(OCc3ccc([N+](=O)[O-])cc3)c3ccccc3[n+]2[O-])cc1	.	.	.	?	.	.
SMILES	Vaccinia Venus	FMDV inh	HCMV antiviral	LASV entry inh	Marburg entry inh	VACV mCherry inh
Cc1ccc2nc(NC(=O)c3nc(SCc4ccccc4C)ncc3Cl)sc2c1	.	.	.	.	.	.
CC(C)(C)S(=O)(=O)N1C[C@H]2CC(=O)C(CCO)=C2[C@@H]1CCO	/	/	.	/	/	/
Cc1cccc(C(=O)Oc2c(Br)cc(Br)cc2/C=N/NC(=O)c2ccncc2)c1	.	.	-71	.	?	.
COc1ccc(-n2c(O)c(/C=C3\C=Nc4ccccc43)c(=O)[nH]c2=O)cc1	/	.	.	/	/	/
CCOC(=O)C/C(=N\Nc1ncnc2ccccc12)c1ccccc1	.	.	.	.	?	.
CC(=O)C1=C(O)C(=O)N(c2cccc(C(=O)O)c2)[C@@H]1c1ccc(F)cc1	/	/	/	/	.	/
O=S(=O)(Nc1ccc(-c2ccc(N3CCCC3)nn2)cc1)c1cc(F)ccc1F	.	.	.	.	/	.
COc1cccc2c1OC[C@@H](CO)[C@H]2N(C)C(=O)Nc1ccc(Cl)cc1Cl	.	.	-62	.	.	.
CC(C)(C)NCC(O)C1=C(Cl)CCCC1 (centres undefined)	/	/	/	/	.	/
COc1ccccc1/C=N/NC(=O)c1nnn(-c2nonc2N)c1-c1cccs1	/	.	/	/	/	/
COc1cc(/C(C)=N\NC(=O)CSc2nc3ccccc3n2C)ccc1O	.	.	.	?	?	?
CNC(=O)c1ccc(NC(=O)c2cc(S(=O)(=O)N(C)C)ccc2N2CCCC2)cc1	/	.	-100	/	/	/
OCCCNc1c2ccccc2nc2ccccc12	10µM	.	-102.0	?	7.08µM	11.2µM
CCOc1ccccc1CNc1ncnc2c1nc1n2CCCC1	.	.	-81	?	/	.
CC(=O)OC[C@H]1O[C@H](CCO/N=C(\C)CCC(=O)OC[C@H]2O[C@H](C#Cc3ccccc3)C=C[C@@H]2Oc2ccc(C)cc2)C=C[C@@H]1OC(C)=O	/	/	/	/	.	/
Cc1ccc(C)c(NC(=O)CSc2c3c(nc4ccc(Cl)cc24)CCCC3)c1	.	.	-74.4	.	.	.
COc1ccc(-c2cc(C)no2)cc1S(=O)(=O)N1CCN(c2cccc(C)c2)C(C)C1 (centres undefined)	?	?	-73.5	?	/	?
CC(=O)N1CCN(c2ccc(NCc3ccc(-c4ccc(Br)cc4)o3)cc2)CC1	/	?	-80	/	/	/
CCC1(O)CC2CN(CCc3c([nH]c4ccccc34)C(C(=O)OC)(c3cc4c(cc3OC)N(C=O)C3C(O)(C(=O)OC)C(OC(C)=O)C5(CC)C=CCN6CCC43C65)C2)C1 (centres undefined)	?	.	-88	?	?	?
CCOC(=O)CN1C(=O)C2(CC(C)=C[C@@H](C)O2)c2c(Br)cccc21 (some centres undefined)	/	/	/	?	.	/
Fc1ccc(-c2noc3ncnc(NCC4CCN(Cc5ccc(Cl)cc5)CC4)c23)cc1	.	.	-65	?	/	.
O=[N+]([O-])c1ccc2c(c1)S(=O)(=O)C=C2	/	31.6µM	/	3.26µM	?	/
COc1ccc(-c2cc(-c3ccc4c(c3)NC(=O)CO4)nc3c2COc2ccc(F)cc2-3)cc1	.	.	.	.	.	.
O=C(Nc1cccc(NC(=O)c2nccc3ccccc23)c1)c1ccco1	.	/	-96.5	.	.	.
Cc1cc(C(=O)CSc2nnc(-c3cccs3)o2)c(C)n1-c1ccccc1	/	11µM	.	.	?	/
